Screens deposited in PubChem by National Center for Advancing Translational Sciences (NCATS).
PLK1 PBD inh: blocks phosphopeptide binding to human PLK1 polo-box domain. Plk1 PBD binding of FITC phosphopeptide, fluorescence polarization. Potency, µM, without a hit: max response, negative = inhibition, hits mostly inhibitors. 360,000 compounds, 2.8% hits; note: potency is the fitted concentration of half-maximal effect; series mostly up to about 57 µM; nearly all actives have a fitted effect of over 65% in size
WRN helicase inh: WRN helicase (human) inhibition; WRN helicase unwinding, fluorescent forked duplex, kinetic; Potency, µM (titrated, usually from 114 µM), inactives show at the highest dose activity change, negative = inhibition, most hits filed as inhibitors; 360,000 compounds, 0.46% hits; note: potency is the fitted concentration of half-maximal effect; nearly all actives have a fitted effect of over 55% in size
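Screening of the MLSMR collection measured strand separation of a quenched forked DNA duplex (100 nM) by 20 nM WRN with 2 mM ATP, all final. Compounds were preincubated with enzyme 15 min at room temperature.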
USP2a inh: inhibitors of human ubiquitin-specific protease USP2a; Potency, µM (highest dose often 38.3 µM), inactives show top-dose activity change, negative = inhibition, actives largely listed as inhibitors; USP2 core, Ub-CHOP2 coupled fluorogenic reporter, 485/531; AID 463254; 330,000 compounds, 0.01% hits; O75604;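 note: potency is the fitted concentration of half-maximal effect; plate controls were DMSO wells for no effect and full inhibition by NEM control for full effect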
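USP2 core (10nM final) preincubated 30min RT with compound in 20mM Tris-HCl pH 8.0, 2mM CaCl2, 2mM beta-mercaptoethanol, 0.05% CHAPS; 25nM Ub-CHOP2 plus 25nM reporter substrate added, fluorescence (Ex485/Em531) read after 60min.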
USP1 inh: USP1/UAF1 (human) deubiquitinase inhibition; O94782; recombinant USP1/UAF1, Ub-Rhodamine cleavage fluorescence; Potency, µM (top dose mostly 57.1 µM), inactives show top-dose activity change, negative = inhibition, hits mostly inhibitors; 390,000 compounds, 0.23% hits; AID 743255; note: potency is the fitted concentration of half-maximal effect; nearly all actives have a fitted effect of over 60% in size
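1 nM enzyme complex + cpd, 15 min RT; start with Ub-Rho 150nM final; kinetic fluorescence ex 480/em 540, 6 reads q60 s. Buffer 50mM HEPES pH 7.8, 0.5mM EDTA, 0.1 mg/ml BSA, 1mM TCEP, 0.01% Tween-20.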
PI5P4K alpha inh: inhibitors of human PI5P4K alpha | 330,000 compounds, 1.2% hits | AID 652105 | P48426 | PI5P4Kalpha enzyme, ADP-Glo luminescence, 60 min; active compounds read low | max response, %; active = max response of -50% or lower; inconclusive = between -30% and -50%; inactive = -30% or higher; note: value at the top dose of about 77 µM
Target sequence (P48426 whole entry, looked up): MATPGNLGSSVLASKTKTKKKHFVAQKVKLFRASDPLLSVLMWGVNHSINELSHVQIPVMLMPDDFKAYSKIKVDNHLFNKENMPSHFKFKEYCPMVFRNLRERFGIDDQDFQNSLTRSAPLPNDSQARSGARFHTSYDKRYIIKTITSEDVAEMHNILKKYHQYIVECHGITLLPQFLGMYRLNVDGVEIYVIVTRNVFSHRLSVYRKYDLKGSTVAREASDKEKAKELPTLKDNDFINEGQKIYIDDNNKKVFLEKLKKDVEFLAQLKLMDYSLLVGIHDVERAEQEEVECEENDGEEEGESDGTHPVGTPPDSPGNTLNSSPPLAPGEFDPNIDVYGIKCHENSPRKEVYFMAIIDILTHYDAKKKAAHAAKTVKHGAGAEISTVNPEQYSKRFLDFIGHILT
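ADP-Glo luminescence end-point after a 60 min room-temperature kinase reaction. PI5P4Kalpha and substrate in HEPES pH 7.4 buffer with EGTA, 0.1% CHAPS and 5% DMSO; ATP at 5 microM final.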
TbPYK confirm: confirmation of Trypanosoma brucei pyruvate kinase inhibitors | shares compounds with PLK1 PBD inh | 890 compounds, 67% hits | recombinant TbPYK, Kinase-Glo ATP luminescence | Potency, µM (titrated, usually from 76.9 µM), without a hit: at the top dose activity change, negative = inhibition, most hits filed as inhibitors | AID 720569; note: potency is the fitted concentration of half-maximal effect; nearly all actives have a fitted effect of over 70% in size
TbPYK ADP-Glo: TbPYK inhibition, orthogonal confirmation | shares compounds with PLK1 PBD inh | recombinant TbPYK, ADP-Glo luminescence, 60 min | 890 compounds, 62% hits | Potency, µM (doses to about 76.9 µM), inactives show top-dose activity change, negative = inhibition, most hits filed as inhibitors | AID 720584; note: potency is the fitted concentration of half-maximal effect; nearly all actives have a fitted effect of over 75% in size
Numbers without * were called inactive; ? = inconclusive; / = no result given; [ ] = remark or other dose. A selection: hits, their analogues and other compounds. The true share with any hit is near 3.3%. Unless noted, calls come from the whole dose curve; as a rule, active = well fitted curve in the direction sought with a large enough effect; inconclusive = small, poorly fitted or top-dose-only effect, or another doubt; inactive = no such curve, though single readings can be large; an effect the other way counts as inactive or inconclusive. Unless noted, % is set by controls: 0 for no effect and ±100 for the full control effect.

SMILES	PLK1 PBD inh	WRN helicase inh	USP2a inh	USP1 inh	PI5P4K alpha inh	TbPYK confirm	TbPYK ADP-Glo
COc1cccc(Cn2c(=O)n(-c3cccc(Cl)c3C)c(=O)c3c4c(sc32)CN(C(C)=O)CC4)c1	/	/	/	-29%	/	/	/
CC1=CC(=O)C=CC1=Nc1ccc(N(C)C)cc1	?	-2%[57.1 µM]	/	/	-95*	22µM*	-16%
COc1ccc(S(=O)NC2CCCCC2)c(OC)c1C (stereo unspecified)	-19%	-8%[57.1 µM]	-5%	0%	-10	22µM*	20µM*
Cc1ccc(CNC(=O)CSc2ccsc2[N+](=O)[O-])cc1	-18%	-3%[57.1 µM]	2%	-12%	-9	/	/
COc1cccc(NC(=O)CCC2CCN(C(=O)c3cncs3)CC2)c1	-3%	-3%	1%	-25%	0	20µM*	?
CCCn1c(SCC(=O)Nc2nc(-c3ccc(OC)cc3)cs2)nc2c1c(=O)n(C)c(=O)n2C	-12%	?	2%	-22%	0	11%	2%
N#CC1=C(S)N(c2ccccc2)C(c2cccs2)NC1=O (stereo unspecified)	?	-2%	0%	-13%	/	/	/
O=C1C2C3C=CC(C3)C2C(=O)N1/N=C/c1cn(Cc2ccccc2)c2ccccc12 (stereo unspecified)	-3%	-17%	-4%	-20%	3	/	/
Cc1cccc(N2C(=O)C=CC2=O)c1	30µM*	45µM*	/	-4%	-11	?	?
NC(=O)c1ccsc1NC(=O)COC(=O)c1ccc([N+](=O)[O-])o1	-1%	-8%	0%	-22%	-3	/	/
CN(C)c1ccc(Cc2cc3c(O)ccc(O)c3cc(Cc3ccc(N(C)C)cc3)c2=O)cc1	0.95µM*	13µM*	/	?	-84*	3.5µM*	3.5µM*
CC(=O)C1=C(C)NC(SCC(=O)c2ccccc2)=C(C#N)C1CC(C)C (stereo unspecified)	-26%	-12%	0%	-18%	?	?	40µM*
CCN(CC)c1ccc(C(=C2C=CC(=[N+](CC)CC)C=C2)c2ccc(S(=O)(=O)O)cc2S(=O)(=O)[O-])cc1	-13%	-6%[11.6 µM]	/	?	-57*	16µM*	2%
O=C1C=CC(=O)N1c1ccc(Nc2ccccc2)cc1	24µM*	?	/	-15%	?	?	?
Cc1ccc(CN2CCN(C(=O)C3CCCO3)CC2)cc1 (stereo unspecified)	-1%	0%	1%	-15%	/	/	/
CCCC(=O)N(c1ccc2oc3c(c2c1)CCCC3)S(=O)(=O)c1cc(C)ccc1C	/	/	/	-17%	/	/	/
COC(=O)/C=C1/S/C(=N/NC(=O)c2ccc(OC)cc2)NC1=O	-13%	1%	1%	-22%	-5	/	/
Oc1cc(O)cc(/C=C/c2ccc(O)c(O)c2)c1	-13%	-9%[11.6 µM]	1%	14%	-53*	11µM*	?
COc1cc(/C=N/Nc2ccccc2[N+](=O)[O-])cc(OC)c1O	-6%	-1%	4%	-13%	6	/	/
CN(Cc1ccccc1)C(=O)c1ccc(CSc2nc3cccnc3n2Cc2ccccc2)cc1	/	/	/	-4%	/	/	/
Cc1ccc(-c2nc3ccccc3n2C)o1	-11%	0%	2%	-1%	/	?	-7%
COc1cccc(CNC(=O)C2CCCN(c3nn4cc(-c5ccc(C)cc5)nc4s3)C2)c1 (stereo unspecified)	/	/	/	-3%	/	/	/
C=CCOc1ccc(/C=C2/C(=O)ON=C2C)cc1OC	2.4µM*	?	-1%	-15%	-9	13µM*	?
